These results are taken from PubChem BioAssay (EPA / NIEHS).

Activity calls are given as the source filed them. The calls were made as follows: active = hit-call score of the fitted dose curve at least 0.9, where 1 is the maximum; inactive = score below 0.9.

Holding throughout (conditions): mRNA level, 48 h; actives raise or lower the signal
Read-out in experiment [1]: Cyclin D1 (CCND1), CCND1 (gene 595)
Kind of experiment: LTEA_HepaRG_CCND1: Life Technologies and Expression Analysis (LTEA) Assay for Cyclin D1 (CCND1) using HepaRG (AID 2283451). A digest of the protocol:
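Differentiated human HepaRG cells in serum-free induction medium were exposed 48 h to eight half-log concentrations up to 100 uM in 0.5% DMSO; mRNA quantified by TaqMan qRT-PCR, normalized to ACTB, GAPDH, POLR2A, fitted bidirectionally versus DMSO.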

Read-out in experiment [2]: catalase (CAT), CAT (gene 847)
Description: LTEA_HepaRG_CAT: Life Technologies and Expression Analysis (LTEA) Assay for catalase (CAT) using HepaRG (AID 2283452). A digest of the protocol:
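HepaRG cells in serum-free induction medium, 0.5% DMSO vehicle, exposed 48 h in duplicate over 8 half-log concentrations from 100 uM. CAT mRNA measured by qRT-PCR, normalized to ACTB, GAPDH, POLR2A; bidirectional fit versus DMSO.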

Read-out in experiment [3]: flavin-containing dimethylaniline monooxygenases 3 (FMO3), FMO3 (gene 2328)
Description: LTEA_HepaRG_FMO3: Life Technologies and Expression Analysis (LTEA) Assay for flavin-containing dimethylaniline monooxygenases 3 (FMO3) using HepaRG (AID 2283453). A digest of the protocol: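 Differentiated HepaRG cells in serum-free induction medium, exposed 48 h in duplicate to 8 half-log concentrations up to 100 uM in 0.5% DMSO. FMO3 mRNA by qRT-PCR, normalized to ACTB, GAPDH, POLR2A; bidirectional fit vs DMSO.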

Read-out in experiment [4]: Cytochrome P450 (CYP1A1), CYP1A1 (gene 1543)
Kind of experiment: LTEA_HepaRG_CYP1A1: Life Technologies and Expression Analysis (LTEA) Assay for Cytochrome P450 (CYP1A1) using HepaRG (AID 2283454). A digest of the protocol: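 Differentiated HepaRG cells in serum-free induction medium were exposed in duplicate for 48 h to eight half-log concentrations up to 100 uM in 0.5% DMSO. CYP1A1 mRNA was quantified by TaqMan qRT-PCR, normalized to ACTB, GAPDH and POLR2A.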

Read-out in experiment [5]: CFLAR gene, CFLAR (gene 8837)
Kind of experiment: LTEA_HepaRG_CFLAR: Life Technologies and Expression Analysis (LTEA) Assay for CFLAR gene using HepaRG (AID 2283455). A digest of the protocol: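 Differentiated HepaRG cells in serum-free induction medium were exposed 48 h in duplicate to eight half-log concentrations up to 100 uM in 0.5% DMSO; mRNA measured by TaqMan qRT-PCR, normalized to ACTB, GAPDH, POLR2A; bidirectional fitting versus DMSO.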

Read-out in experiment [6]: Forkhead box O1 (FOXO1), FOXO1 (gene 2308)
Kind of experiment: LTEA_HepaRG_FOXO1: Life Technologies and Expression Analysis (LTEA) Assay for Forkhead box O1 (FOXO1) using HepaRG (AID 2283456). In short, it runs like this: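 Differentiated HepaRG cells, in serum-free induction medium with 0.5% DMSO, exposed 48 h in duplicate to 8-point half-log series from 100 uM. FOXO1 mRNA measured by TaqMan qRT-PCR, normalized to ACTB, GAPDH, POLR2A; bidirectional fit versus DMSO.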

Read-out in experiment [7]: growth arrest and DNA damage 45 (GADD45A), GADD45A (gene 1647)
Kind of experiment: LTEA_HepaRG_GADD45A: Life Technologies and Expression Analysis (LTEA) Assay for growth arrest and DNA damage 45 (GADD45A) using HepaRG (AID 2283458). In short, it runs like this: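 Cells plated and cultured 48 h, switched to serum-free induction medium, then dosed for 48 h (100 uM top, half-log dilutions, 0.5% DMSO). RNA was isolated and transcript measured by Fluidigm qRT-PCR.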

Read-out in experiment [8]: Forkhead box O3 (FOXO3), FOXO3 (gene 2309)
Description: LTEA_HepaRG_FOXO3: Life Technologies and Expression Analysis (LTEA) Assay for Forkhead box O3 (FOXO3) using HepaRG (AID 2283459). In short, it runs like this: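 Differentiated human HepaRG cells, 48 h post-plating, exposed in duplicate for 48 h in serum-free induction medium; 8-point half-log series from 100 uM in 0.5% DMSO. FOXO3 mRNA by TaqMan qRT-PCR, normalized to ACTB/GAPDH/POLR2A; bidirectional fit versus DMSO.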

Read-out in experiment [9]: ABC Transporter (ABCB1), ABCB1 (gene 5243)
Description: LTEA_HepaRG_ABCB1: Life Technologies and Expression Analysis (LTEA) Assay for ABC Transporter (ABCB1) using HepaRG (AID 2283460). In short, it runs like this:
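HepaRG cells exposed in duplicate for 48 h in serum-free induction medium to eight half-log concentrations up to 100 uM in 0.5% DMSO. ABCB1 mRNA quantified by qRT-PCR, normalised to ACTB, GAPDH and POLR2A; fitted bidirectionally versus DMSO.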

Read-out in experiment [10]: growth arrest and DNA damage 45 (GADD45B), GADD45B (gene 4616)
Kind of experiment: LTEA_HepaRG_GADD45B: Life Technologies and Expression Analysis (LTEA) Assay for growth arrest and DNA damage 45 (GADD45B) using HepaRG (AID 2283461). In short, it runs like this: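 Differentiated HepaRG cells, plated 48 h then switched to serum-free induction medium, were exposed 48 h in duplicate to eight half-log concentrations from 100 uM in 0.5% DMSO; mRNA quantified by qRT-PCR, normalized to ACTB/GAPDH/POLR2A, bidirectional fit versus DMSO.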

Read-out in experiment [11]: ABC Transporter (ABCB11), ABCB11 (gene 8647)
Kind of experiment: LTEA_HepaRG_ABCB11: Life Technologies and Expression Analysis (LTEA) Assay for ABC Transporter (ABCB11) using HepaRG (AID 2283463). A digest of the protocol: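 Differentiated human HepaRG cells in serum-free induction medium, dosed in duplicate for 48 h. Eight-point half-log series from 100 uM in 0.5% DMSO; ABCB11 mRNA by qRT-PCR, normalized to ACTB, GAPDH, POLR2A, fitted bidirectionally versus DMSO.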

Read-out in experiment [12]: ABC Transporter (ABCC2), ABCC2 (gene 1244)
Kind of experiment: LTEA_HepaRG_ABCC2: Life Technologies and Expression Analysis (LTEA) Assay for ABC Transporter (ABCC2) using HepaRG (AID 2283464). A digest of the protocol: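 HepaRG cells were plated 48 h, switched to serum-free induction medium, then exposed in duplicate for 48 h to 8 concentrations (top 100 uM, half-log steps, 0.5% DMSO). ABCC2 mRNA was measured by qRT-PCR normalized to ACTB/GAPDH/POLR2A; bidirectional fitting versus DMSO.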

Read-out in experiment [13]: Broad substrate specificity ATP-binding cassette transporter ABCG2 (Homo sapiens) (UniProt Q9UNQ0)
Kind of experiment: LTEA_HepaRG_ABCG2: Life Technologies and Expression Analysis (LTEA) Assay for ABC Transporter (ABCG2) using HepaRG (AID 2283465). A digest of the protocol:
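Differentiated HepaRG cells were exposed for 48 h in serum-free induction medium to 8 half-log concentrations, top 100 uM, in 0.5% DMSO. ABCG2 mRNA was measured by qRT-PCR, normalized to ACTB, GAPDH and POLR2A, with bidirectional fitting versus DMSO.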

Read-out in experiment [14]: ATP-citrate lyase (ACLY), ACLY (gene 47)
Description: LTEA_HepaRG_ACLY: Life Technologies and Expression Analysis (LTEA) Assay for ATP-citrate lyase (ACLY) using HepaRG (AID 2283466). In short, it runs like this: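 Differentiated HepaRG cells exposed 48 h in serum-free induction medium to eight half-log concentrations up to 100 uM in 0.5% DMSO, duplicates. Transcript measured by Fluidigm TaqMan qRT-PCR, normalized to ACTB, GAPDH, POLR2A; bidirectional fit versus DMSO.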

Read-out in experiment [15]: Peroxisomal acyl-coenzyme A oxidase 1 (ACOX1) gene, ACOX1 (gene 51)
Description: LTEA_HepaRG_ACOX1: Life Technologies and Expression Analysis (LTEA) Assay for Peroxisomal acyl-coenzyme A oxidase 1 (ACOX1) gene using HepaRG (AID 2283467). A digest of the protocol: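 HepaRG cells, plated 48 h then switched to serum-free induction medium, were exposed in duplicate for 48 h to 8-point half-log concentrations up to 100 uM in 0.5% DMSO. ACOX1 mRNA was measured by qRT-PCR, normalized to ACTB/GAPDH/POLR2A, and fitted bidirectionally versus DMSO.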

Read-out in experiment [16]: Alkaline Phosphatase, Placental (ALPP) gene, ALPP (gene 250)
Description: LTEA_HepaRG_ALPP: Life Technologies and Expression Analysis (LTEA) Assay for Alkaline Phosphatase, Placental (ALPP) gene using HepaRG (AID 2283468). In short, it runs like this: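 Differentiated human HepaRG cells were plated and cultured 48 h, then exposed in duplicate for 48 h in serum-free induction medium to eight half-log concentrations from 100 uM in 0.5% DMSO. ALPP mRNA was measured by TaqMan qRT-PCR, normalized to ACTB, GAPDH, POLR2A.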

Read-out in experiment [17]: Bcl-2 (BAD) gene, BAD (gene 572)
Description: LTEA_HepaRG_BAD: Life Technologies and Expression Analysis (LTEA) Assay for Bcl-2 (BAD) gene using HepaRG (AID 2283469). A digest of the protocol:
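Differentiated HepaRG cells were exposed in duplicate in 0.5% DMSO for 48 h to eight-point half-log concentrations up to 100 uM. BAD mRNA was measured by Fluidigm TaqMan qRT-PCR, normalized to ACTB, GAPDH and POLR2A, and fitted bidirectionally against DMSO.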

Read-out in experiment [18]: Bcl-2 (BAX) gene, BAX (gene 581)
Description: LTEA_HepaRG_BAX: Life Technologies and Expression Analysis (LTEA) Assay for Bcl-2 (BAX) gene using HepaRG (AID 2283470). A digest of the protocol:
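HepaRG (human liver), 48 h exposure, duplicate wells. 8-pt curve, half-log from 100 uM, 0.5% DMSO. BAX transcript by TaqMan qRT-PCR; ACTB/GAPDH/POLR2A normalization; gain or loss vs DMSO baseline.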

Broad substrate specificity ATP-binding cassette transporter ABCG2 (Homo sapiens), sequence (Q9UNQ0 whole entry, looked up): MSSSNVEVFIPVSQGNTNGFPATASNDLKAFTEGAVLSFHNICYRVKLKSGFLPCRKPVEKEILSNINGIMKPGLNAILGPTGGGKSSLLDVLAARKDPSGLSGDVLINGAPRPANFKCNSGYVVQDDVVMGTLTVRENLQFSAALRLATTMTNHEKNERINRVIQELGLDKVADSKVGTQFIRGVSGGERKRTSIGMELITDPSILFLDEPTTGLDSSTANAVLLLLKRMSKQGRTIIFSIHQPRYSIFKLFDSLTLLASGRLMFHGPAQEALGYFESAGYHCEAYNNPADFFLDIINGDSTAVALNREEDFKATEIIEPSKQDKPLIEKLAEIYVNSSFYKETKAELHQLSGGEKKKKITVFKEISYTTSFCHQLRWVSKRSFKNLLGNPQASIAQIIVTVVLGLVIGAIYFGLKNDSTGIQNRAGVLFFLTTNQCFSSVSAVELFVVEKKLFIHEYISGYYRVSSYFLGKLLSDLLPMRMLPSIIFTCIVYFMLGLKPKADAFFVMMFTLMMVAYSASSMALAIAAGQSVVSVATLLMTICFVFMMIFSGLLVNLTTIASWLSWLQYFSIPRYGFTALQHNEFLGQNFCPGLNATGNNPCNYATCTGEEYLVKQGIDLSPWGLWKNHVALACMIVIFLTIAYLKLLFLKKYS

Consider `C=CCc1ccc2c(c1)OCO2`, for which the result in [1], in experiment [2], in [3], in [5], in experiment [6] and in experiment [7] was inactive. The call in experiment [8], in [9], in [10], in experiment [11], in experiment [12] and in [13] was inactive. The outcome in [14], in [15], in experiment [16], in [17] and in [18] was inactive. In experiment [4], the AC50 was 50 µM (active).
Consider `O=P(OCCCl)(OCCCl)OCCCl`, for which the molecule was classed as inactive in experiment [1], in [2], in experiment [3], in experiment [5], in experiment [6] and in experiment [7]. In addition, the result in [8], in experiment [9], in [11], in experiment [12], in [13] and in [14] was inactive. Moreover, the outcome in [15], in experiment [16] and in experiment [17] was inactive. The AC50 in experiment [4] is 76 µM (active); in [18], 9.92 µM (active).

As usually defined, the AC50 is the concentration giving half of the maximal activity seen.
